Screening data from PubChem BioAssay.
An excerpt weighted towards active compounds, which were near 10% of everything screened.
aGal spleen mod: qHTS Assay for Inhibitors and Activators of Human alpha-Galactosidase From Spleen Homogenate | Alpha-galactosidase A (Homo sapiens), P06280 | AID 2107, 2009 | Potency, µM (doses to about 80 µM), for inactives: at the highest dose activity change, negative = inhibition, most hits filed as inhibitors | human spleen homogenate, 4MU-alpha-Gal fluorescence, 40 min | actives 0.008% (n = 240,000);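 also: potency is read from the fitted curve at half-maximal effect; 0% = enzyme with vehicle and -100% = no enzyme basal signal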
Target sequence (P06280 32-429 limits assumed): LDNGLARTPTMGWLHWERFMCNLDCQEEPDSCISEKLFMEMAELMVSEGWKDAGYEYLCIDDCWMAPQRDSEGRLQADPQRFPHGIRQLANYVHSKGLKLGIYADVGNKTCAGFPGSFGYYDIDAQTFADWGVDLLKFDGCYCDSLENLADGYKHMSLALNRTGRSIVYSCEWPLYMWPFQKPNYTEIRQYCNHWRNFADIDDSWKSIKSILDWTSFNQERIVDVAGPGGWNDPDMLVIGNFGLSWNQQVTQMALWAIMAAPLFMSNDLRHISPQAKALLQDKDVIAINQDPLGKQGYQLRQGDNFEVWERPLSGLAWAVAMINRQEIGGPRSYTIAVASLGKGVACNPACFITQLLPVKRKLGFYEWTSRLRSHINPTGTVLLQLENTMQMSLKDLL
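Inhibition or activation of alpha-galactosidase in human spleen homogenate is scored by 4-MU fluorescence after 40 min at 37C, pH 5.0, with 1 mM substrate. AC50s come from concentration-response fitted to the Hill equation.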
GLA inh pH 4.5: qHTS Assay for Inhibitors of Human alpha-Galactosidase at pH 4.5 | activity change, negative = inhibition, % at 105 µM | AID 1467, 2008 | purified enzyme, 4-MU-alpha-Gal fluorescence, pH 4.5 | 230,000 tested, under 10 active;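 also: 0% = full activity with enzyme and -100% = basal without enzyme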
ALDH1A1 block: qHTS Assay for Inhibitors of Aldehyde Dehydrogenase 1 (ALDH1A1); actives 7.3% (n = 220,000); Aldehyde dehydrogenase 1A1 (Homo sapiens), P00352; Purified ALDH1A1, NADH fluorescence, propionaldehyde substrate; AID 1030, 2008; Potency, µM (titrated, usually from 75.3 µM), for the others: at the highest dose activity, negative = inhibition, usual class: inhibitors; active = well fitted inhibition curve with a large enough effect, not every such curve was filed as active; inconclusive = small, poorly fitted or top-dose-only effect, or another doubt; inactive = no such curve, though single readings can be large or run the other way;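 also: potency is read from the fitted curve at half-maximal effect; plate controls were no enzyme wells and a reference inhibitor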
ALOX12 inhib: qHTS Assay for Inhibitors of 12-hLO (12-human lipoxygenase); Polyunsaturated fatty acid lipoxygenase ALOX12 (Homo sapiens), P18054; purified 12-hLO, xylenol orange hydroperoxide absorbance; Potency, µM (top dose mostly 57.1 µM), without a hit: top-dose activity change, negative = inhibition, hits mostly inhibitors; actives 0.12% (n = 150,000); AID 1452, 2008; also: potency is read from the fitted curve at half-maximal effect; nearly all actives have a fitted effect of over 55% in size
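Purified human 12hLO (150 nM), preincubated 15 min with compound, then 40 uM arachidonic acid for 30 min, room temperature, Hepes pH 7.0 with 0.01% Triton X-100. Hydroperoxide detected by ferrous iron/xylenol orange; 573/405 nm absorbance ratio gives reaction progress.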
HPGD block: qHTS Assay for Inhibitors of HPGD (15-Hydroxyprostaglandin Dehydrogenase) | actives 4.3% (n = 150,000) | 15-hydroxyprostaglandin dehydrogenase [NAD(+)] (Homo sapiens), P15428 | AID 894, 2007 | purified HPGD, NADH fluorescence kinetic, PGE2 substrate | Potency, µM, inactives show at the top dose activity change, negative = inhibition, actives largely listed as inhibitors; active = well fitted inhibition curve with a large enough effect, not every such curve was filed as active; inconclusive = small, poorly fitted or top-dose-only effect, or another doubt; inactive = no such curve, though single readings can be large or run the other way; also: potency is read from the fitted curve at half-maximal effect
Target sequence (P15428 whole entry, looked up): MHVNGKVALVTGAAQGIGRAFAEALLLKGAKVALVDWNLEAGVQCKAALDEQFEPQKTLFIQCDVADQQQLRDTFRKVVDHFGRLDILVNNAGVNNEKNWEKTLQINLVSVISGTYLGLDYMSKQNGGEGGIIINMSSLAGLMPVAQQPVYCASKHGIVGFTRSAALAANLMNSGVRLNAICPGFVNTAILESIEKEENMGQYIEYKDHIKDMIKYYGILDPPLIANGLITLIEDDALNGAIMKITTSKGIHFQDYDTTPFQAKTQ
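20 nM HPGD preincubated 15 min at room temperature with compound in 50 mM Tris-HCl pH 8, 0.01% Tween 20. Started with 1 mM NAD+ and 30 uM prostaglandin E2; NADH fluorescence (360/450 nm) read 5 times over 30-s intervals, last minus first.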
PNC inhibitor: High Content Assay for Compounds that inhibit the Assembly of the Perinucleolar Compartment; actives 3.1% (n = 140,000); activity change (PNC), negative = inhibition, % at 10 µM; PC3M PTB-GFP, PNC prevalence imaging, 16 h; hits give low values;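 active = readout at or below -70, meaning at least 70% loss of cells showing the perinucleolar compartment, a nuclear body marking cancer cells; inconclusive = readout between -30 and a set limit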;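 also: plate controls were DMSO wells for no effect and camptothecin positive control wells for full effect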
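PC3M cells stably expressing PTB-GFP, 750–1000 cells/well, treated 16 h at 37 °C with compound (23 nl of library stock), in duplicate. After paraformaldehyde fixation and Hoechst stain, imaged at 20x; PNC prevalence scored by image analysis.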
* = called active by the depositor; u = inconclusive; x = no result given; [ ] = dose if it differs, or a comment. Unless noted, calls follow the shape of the dose curve; as a rule, active = well fitted curve in the direction sought with a large enough effect; inconclusive = small, poorly fitted or top-dose-only effect, or another doubt; inactive = no such curve, though single readings can be large; an effect the other way counts as inactive or inconclusive. Unless noted, % is scaled to controls: 0 for no effect and ±100 for the full control effect.

SMILES	aGal spleen mod	GLA inh pH 4.5	ALDH1A1 block	ALOX12 inhib	HPGD block	PNC inhibitor
N#Cc1c(N)sc(=S)c2c1CCCCC2	-2%	4	u	-7%	16µM*	44
COc1ccc(-n2c(C)nc3cc(C(=O)NCc4ccco4)ccc32)cc1	-1%	-14	u	-7%	8.9µM*	16
Cn1c(=O)c2c(nc(CN3CCC(C(N)=O)CC3)n2Cc2ccccc2Cl)n(C)c1=O	3%	2	13µM*	0%	0%	u
COc1ccc(N(C)C(=O)CCS(=O)(=O)c2cccc3nonc23)c(OC)c1	6%	-4	13µM*	5%	-5%	22
Cc1nc2cnc(N(C)C)nc2n(CCc2ccccc2)c1=O	-13%	x	u	x	x	x
CC(C)c1ccc(C2NC(=S)NC3=C2C(=O)CC(C)(C)C3)cc1 (configuration not stated)	-1%	-1	2µM*	-4%	-11%	4
FC(F)(F)c1cccc(-c2noc(-c3cc(-c4ccccc4)c(C(F)(F)F)s3)n2)c1	-3%	3	4%	-3%	-5%	x
O=C(CN1CCCCCC1)N1c2ccccc2C=Cc2ccccc21	9%	3	-6%	3%	-7%	-106*
COc1ccc(N/C=C/C(=O)C(F)(F)F)cc1	-1%	1	-6%	-2%	-1%	-23
Cc1nnc(SCC(=O)Nc2sc3c(c2C#N)CCCCC3)n1N	6%	7	22µM*	-11%	-7%	23
O=C(NCC1CCCO1)C1c2ccccc2Oc2ccccc21 (configuration not stated)	-2%	3	9%	x	x	x
CC1CC=CC2C1C(=O)N(Cc1ccccc1)C2c1ccc(-c2ccoc2)cc1F (configuration not stated)	6%	x	x	x	x	x
O=C(NC1CCCCC1)c1sc(=S)n2c1[nH]c(=O)c1ccccc12	6%	0	3.2µM*	-20%	13µM*	21
COc1ccc(CCNC2CC(=O)N(CCc3ccc(OC)c(OC)c3)C2=O)cc1OC (configuration not stated)	-8%	-7	6.3µM*	-2%	-11%	3
CCc1ccccc1NC1Nc2cc(C)nn2S1 (configuration not stated)	-2%	5	u	x	x	x
Cc1ccc(-c2ccc(SCC(=O)N3CCc4ccccc43)nn2)cc1	-6%	4	5%	3%	-10%	-83*
Cc1cc(C)cc(OCC(=O)OCC(=O)NCc2ccco2)c1	4%	5	35µM*	-2%	-6%	11
CC(=O)O[C@H]1C2=CO[C@H](C)[C@H]3[C@H]4C5=C([C@H](O)[C@H]6O[C@@H]6C5=O)[C@H](O[C@H]4C)[C@@]23C(=O)[C@H]2O[C@@H]21	-3%[17.5 µM]	x	6%[13.5 µM]	x	x	x
Cc1cc(N2CCN(C(=O)c3ccco3)CC2)nc(-c2ccccc2)n1	-5%	-4	6.3µM*	-6%	-21%	u
Cc1ccc(NC(=S)Nc2cc(-c3ccccc3)[nH]n2)cc1Cl	4%	3	u	x	x	x
Fc1ccc(/C=N/n2cnn(Cc3ccccc3Cl)c2=S)cc1	2%	-16	20µM*	x	x	x
CCOC(=O)CNC(=O)N1CCCC(C(=O)c2cccc(Cl)c2)C1 (configuration not stated)	-4%	0	-4%	x	x	x
CC(C)N(Cc1ccccc1)C(=O)COC(=O)/C=C/c1cnc2ccccc2n1	5%	2	16µM*	x	x	x
C/C(=N\NC(=O)c1ccc(Cl)c(Cl)c1)c1ccc(Br)s1	-12%	5	-10%	-1%	-20%	-11
COC1[C@@H](OC)C[C@H](C)[C@@H](OC)C2=CC(=O)C=C(NC(=O)/C(C)=C/C=C\[C@H](OC)[C@@H](OC(N)=O)/C(C)=C/[C@@H]1C)C2=O (some centres not stated)	-2%	x	x	x	x	x
SMILES	aGal spleen mod	GLA inh pH 4.5	ALDH1A1 block	ALOX12 inhib	HPGD block	PNC inhibitor
COc1cc(CCCN2C(=O)C(=O)NC[C@@H]2C(C)O)cc(OC)c1OC (some centres not stated)	3%	5	x	x	x	x
C/C(=N/OCO/N=C(/C)c1ccc(F)cc1)c1ccc(F)cc1	0%	4	-16%	-5%	-16%	-104*
COC(=O)c1ccc2c(=O)[nH]c(CSc3nc(C)cs3)nc2c1	0%	-10	24µM*	x	x	x
CCCCCC(O)(CCN1CCCCC1)c1ccc(OCC)cc1 (configuration not stated)	-18%	-18	1.8µM*	x	x	x
O=C(Nc1cccc(Cl)c1)c1cccc(Oc2ccc([N+](=O)[O-])cc2Cl)c1	0%	-1	10µM*	2%	-4%	-4
COc1ncc2ncc(=O)n(C)c2n1	4%	x	-8%	-2%	-16%	x
CCN1C(=O)c2cccc3c(S(=O)(=O)Nc4c(C)n(C)n(-c5ccccc5)c4=O)ccc1c23	-17%	-3	14µM*	1%	-10%	u
CCCCCOc1ccc(/C=c2\sc3nc(=O)c(-c4ccccc4)nn3c2=O)cc1OC	-22%	7	11µM*	-1%	-16%	20
CCC(=O)Nc1ccc(C(=O)Cn2ncc(Cl)c(Cl)c2=O)cc1	-13%	2	2.2µM*	x	x	x
COc1ccc(C2Nc3ccccc3C(=O)N2Cc2ccco2)cc1CN1C(=O)c2ccccc2C1=O (configuration not stated)	5%	-14	-8%	-10%	-6%	-5
CCC(=O)Nc1cc(C(=O)O)ccc1Sc1ccc(Cl)cc1	5%	1	-2%	x	x	x
COc1ccc(-n2c(=O)c(C)nc3cnc(N4CCNCC4)nc32)cc1	2%	x	u	3%	-21%	x
Cc1noc(C)c1COC(=O)C(c1ccccc1)c1ccccc1	-5%	4	11µM*	x	x	x
CCOC(=O)c1[nH]c(C)c(C(=O)OCC(=O)N2CC(=O)Nc3ccccc32)c1C	2%	7	-15%	0%	16µM*	6
Cn1nc(-c2ccc(N3CCN(CCO)CC3)c([N+](=O)[O-])c2)c2ccccc2c1=O	-10%	2	4.5µM*	x	x	x
CCOC(=O)N1CCN(C(=O)c2cccc(NC(=O)c3ccco3)c2)CC1	24%	3	4%	-1%	-2%	0
CCCCCOC(=O)NC1CCS(=O)(=O)C1 (configuration not stated)	2%	1	-2%	x	x	x
COc1ccc(C2CC(c3c(O)cc(C)oc3=O)=NCCS2)c(OC)c1 (configuration not stated)	11%	x	u	-21%	16µM*	-114*
